ELG1 DNA repair: blocks ELG1-dependent DNA repair in HEK293T cells; HEK293T ELG1-luciferase reporter, luminescence, 16 h; DNA damage induced by 5-fluorouridine; Potency, µM (series often up to 46.1 µM), inactives show top-dose activity change, negative = inhibition, most hits filed as inhibitors; 2.3% of 330,000 active; further: on the % scale 0 is the no-effect control and ±100 the full control effect; nearly all actives have a fitted effect of over 55% in size
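Reporter activity after DNA damage by 5-fluorouridine is monitored. Compound-treated cells incubate 16 hr at 37 °C, then ONE-Glo is added for 30 min before luminescence reading.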
MCF10A rereplic: DNA re-replication induction in MCF 10a cells; MCF 10A DNA re-replication, Hoechst nuclear intensity, 48 h; Potency, µM (highest dose often 46.1 µM), for the others: at the top dose activity, positive = re-replication, usual class: activators; 2.9% of 350,000 active; AID 624296; further: % of control where 0% means no effect; nearly all actives have a fitted effect of over 50% in size
RORgamma inh: blocks mouse ROR gamma transcriptional activity | P51450 | Drosophila S2 Gal4-RORgamma UAS-luciferase reporter, 20 h | Potency, µM (top dose mostly 53.6 µM), for inactives: at the highest dose activity change, negative = inhibition, usual class: inhibitors | 5.4% of 310,000 active | AID 2551; further: on the % scale 0 is the no-effect control and ±100 the full control effect; nearly all actives have a fitted effect of over 60% in size
Target sequence (P51450 whole entry, looked up, the tested form may be a part): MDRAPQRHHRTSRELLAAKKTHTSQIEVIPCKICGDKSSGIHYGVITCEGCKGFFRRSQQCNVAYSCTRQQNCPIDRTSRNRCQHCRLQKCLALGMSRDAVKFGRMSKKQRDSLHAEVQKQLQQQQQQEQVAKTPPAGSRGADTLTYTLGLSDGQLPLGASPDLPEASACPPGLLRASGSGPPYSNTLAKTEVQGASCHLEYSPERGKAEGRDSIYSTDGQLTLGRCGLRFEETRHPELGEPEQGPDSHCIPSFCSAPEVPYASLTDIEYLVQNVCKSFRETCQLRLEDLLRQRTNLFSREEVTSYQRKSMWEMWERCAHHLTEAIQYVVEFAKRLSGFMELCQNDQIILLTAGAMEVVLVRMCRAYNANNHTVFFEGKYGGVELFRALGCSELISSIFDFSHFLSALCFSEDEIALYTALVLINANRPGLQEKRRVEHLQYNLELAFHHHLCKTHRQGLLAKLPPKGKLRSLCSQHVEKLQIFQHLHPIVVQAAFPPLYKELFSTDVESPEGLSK
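In this cell-based reporter format, copper sulfate (700 uM final) drives Gal4–ROR gamma fusion expression from a metallothionein promoter in Drosophila Schneider cells; compounds preincubated 1 hr, reporter read after 20 hr at ambient temperature.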
SW480 rereplic: inducers of DNA re-replication in SW480 colon cancer cells | Potency, µM (titrated, usually from 46.1 µM), for inactives: at the highest dose re-replication activation, hits mostly activators | AID 624297 | SW480 DNA re-replication, Hoechst DNA content imaging, 48 h | 1.8% of 340,000 active; further: % of control where 0% means no effect; nearly all actives have a fitted effect of over 55% in size
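Hoechst fluorescence of nuclei (405 nm excitation, 500-530 nm emission) measured by plate-scanning imager after 48 hr compound exposure at 37 C; re-replication scored as increased number of nuclei with elevated intensity.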
Gal4-VP16 FLuc: inhibits Gal4-VP16 luciferase reporter, ROR gamma counter-screen; Drosophila S2 Gal4-VP16 UAS-luciferase, luminescence, 20 h; 3.5% of 310,000 active; Potency, µM (highest dose often 53.6 µM), without a hit: at the highest dose activity, negative = inhibition, hits mostly inhibitors; AID 2546;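 further: Gal4-VP16 expression switched on by copper sulfate through the metallothionein promoter; on the % scale 0 is the no-effect control and ±100 the full control effect; nearly all actives have a fitted effect of over 50% in size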
Starred values were filed as active, the others as inactive; ! = a repeat was not active; [ ] = remark or other dose. The list is not random: actives were taken first. Their share in the collection is about 10%. The call rests on the fitted dose curve; in most records, active means well fitted curve in the direction sought with a large enough effect; inconclusive means small, poorly fitted or top-dose-only effect, or another doubt; inactive means no such curve, though single readings can be large; an effect the other way counts as inactive or inconclusive. Potency means the concentration at half of the fitted maximal effect.

Results for CC(=O)OC1CC(OC2C(O)CC(OC3C(O)CC(OC4CCC5(C)C(CCC6C5CC(O)C5(C)C(C7=CC(=O)OC7)CCC65O)C4)OC3C)OC2C)OC(C)C1OC1OC(CO)C(O)C(O)C1O (configuration not stated) ?
MCF10A rereplic: 0.18µM*; RORgamma inh: -18%; SW480 rereplic: 1.8µM*; Gal4-VP16 FLuc: inconclusive

Results for CCC1OC(=O)CC(O)C(C)[C@@H](O[C@@H]2OC(C)[C@H](O[C@@H]3C[C@@](C)(O)C(O)C(C)O3)C(N(C)C)C2O)[C@H](CC=O)CC(C)C(=O)/C=C/C(C)=C/[C@@H]1COC1OC(C)C(O)C(OC)[C@@H]1OC (some centres not stated) ?
MCF10A rereplic: 2%; RORgamma inh: 1%; SW480 rereplic: -6%; Gal4-VP16 FLuc: 14%

How did CC(C)n1cnc2c(C(=O)N[C@H]3CN4CCC3CC4)cc(Cl)cc21 do in these assays?
RORgamma inh: -11%; Gal4-VP16 FLuc: -11%

How did ClC(Cl)c1ccccc1 do in these assays?
RORgamma inh: 15%; Gal4-VP16 FLuc: 7%

Results for CCC1C2CC3C4N(C)c5ccccc5[C@]45CC(C2C5O)N3C1O (some centres not stated) ?
RORgamma inh: 3%; Gal4-VP16 FLuc: -2%

What do the screens show for `COCCOC(=O)c1c(N)n(Cc2ccc(OC)cc2)c2nc3ccccc3nc12`?
ELG1 DNA repair: 15µM*; MCF10A rereplic: 5%; RORgamma inh: -11%; SW480 rereplic: 20%; Gal4-VP16 FLuc: 0%

Results for CC(C)(OO)c1ccccc1 ?
RORgamma inh: -79%; Gal4-VP16 FLuc: inconclusive

What do the screens show for `CCCCn1c(=O)c(C(=O)NCc2ccccc2Cl)c(O)c2ccccc21`?
ELG1 DNA repair: -26%; MCF10A rereplic: 9%; RORgamma inh: 16µM*; SW480 rereplic: -1%; Gal4-VP16 FLuc: 1%

What do the screens show for `CC(=NCc1cccnc1)c1c(O)n(C2CCCCC2)c(=O)[nH]c1=O`?
ELG1 DNA repair: -10%; MCF10A rereplic: 12%; RORgamma inh: 6%; SW480 rereplic: 1%; Gal4-VP16 FLuc: -17%

What do the screens show for `CCCCn1c(=O)c(C(=O)Nc2ncccc2C)c(O)c2ccccc21`?
ELG1 DNA repair: -14%; MCF10A rereplic: -8%; RORgamma inh: inconclusive; SW480 rereplic: 4%; Gal4-VP16 FLuc: inconclusive

Results for CC(C)(C)OOC(=O)c1ccccc1 ?
RORgamma inh: -18%; Gal4-VP16 FLuc: -7%

What do the screens show for `CC(Cl)(Cl)Cl`?
RORgamma inh: 0%; Gal4-VP16 FLuc: 1%

What do the screens show for `CC1CCC/C=C/C2CC(O)CC2C(O)/C=C/C(=O)O1` (configuration not stated)?
ELG1 DNA repair: 0.65µM*; MCF10A rereplic: inconclusive; RORgamma inh: 0%; SW480 rereplic: 0.1µM*; Gal4-VP16 FLuc: -11%

Results for C[C@H]1CCC/C=C/C2C[C@H](O)CC2[C@H](O)/C=C/C(=O)O1 (some centres not stated) ?
ELG1 DNA repair: inconclusive; MCF10A rereplic: 0.26µM*; RORgamma inh: 0%; SW480 rereplic: inconclusive; Gal4-VP16 FLuc: -28%

How did C=C1C(=O)O[C@@H]2C[C@@H](C)[C@@H]3C4OC4C(=O)[C@@]3(C)[C@@H](O)[C@H]12 (some centres not stated) do in these assays?
ELG1 DNA repair: inconclusive; MCF10A rereplic: inconclusive; RORgamma inh: 2.8µM*; SW480 rereplic: inconclusive; Gal4-VP16 FLuc: 4µM*

What do the screens show for `[O-][Cl+]O`?
RORgamma inh: -11%; Gal4-VP16 FLuc: -13%

Results for O=c1c2ccccc2[se]n1-c1ccccc1 ?
ELG1 DNA repair: 7%; MCF10A rereplic: inconclusive; RORgamma inh: 10µM*; SW480 rereplic: 18µM*; Gal4-VP16 FLuc: 11µM*

How did N=Cc1c(O)n(-c2ccc(C34CC5CC(CC(C5)C3)C4)cc2)c(=O)[nH]c1=O do in these assays?
ELG1 DNA repair: inconclusive; MCF10A rereplic: 5%; RORgamma inh: -21%; SW480 rereplic: 3.3µM*; Gal4-VP16 FLuc: -3%

Results for CCCCC(=O)N/N=C/c1c(O)n(CCc2ccc(OC)c(OC)c2)c(=O)[nH]c1=O ?
ELG1 DNA repair: -1%; MCF10A rereplic: 1%; RORgamma inh: -33%; SW480 rereplic: 3%; Gal4-VP16 FLuc: -1%

What do the screens show for `CC(C)NC(=O)N1CCC2(CC1)CCN(C(=O)Oc1ccccc1)CC2`?
RORgamma inh: 21%; Gal4-VP16 FLuc: 10%

How did O=C1NC(=O)C2(CCCc3ccc(N(CCCl)CCCl)cc32)N1 (configuration not stated) do in these assays?
MCF10A rereplic: 18µM*; SW480 rereplic: 16µM*

What do the screens show for `COc1ccc(NC(=O)N2CC[C@@]3(CCCN(C(=O)Oc4ccccc4)C3)C2)cc1`?
RORgamma inh: 4%; Gal4-VP16 FLuc: -11%

How did CCCCCn1c(=O)c(C(=O)NCc2ccc(Cl)cc2)c(O)c2ccccc21 do in these assays?
ELG1 DNA repair: -8%; MCF10A rereplic: 1%; RORgamma inh: 10µM*; SW480 rereplic: -28%; Gal4-VP16 FLuc: 13µM*

What do the screens show for `CC/C=C\C/C=C\C/C=C\C/C=C\C/C=C\CCCC(=O)NC(C)C(=O)O` (configuration not stated)?
RORgamma inh: 3%; Gal4-VP16 FLuc: 3%

What do the screens show for `COC(=O)[C@H]1C(=O)c2ccccc2O[C@@](C(=O)OC)(c2ccccc2)[C@@H]1c1ccccc1`?
RORgamma inh: 22%[10 µM]; Gal4-VP16 FLuc: 4%[10 µM]

Results for Cc1coc2c1CCC(C)C2 (configuration not stated) ?
RORgamma inh: -14%; Gal4-VP16 FLuc: 0%

What do the screens show for `CNC(=O)Oc1cccc(-c2cn3cc(Cl)ccc3n2)c1`?
ELG1 DNA repair: inconclusive; MCF10A rereplic: 2%; RORgamma inh: -40%; SW480 rereplic: -460%; Gal4-VP16 FLuc: 5µM*

Results for NS(=O)(=O)c1cc([C@@]2(O)NC(=O)c3ccccc32)ccc1Cl ?
MCF10A rereplic: 0%[20.6 µM]; RORgamma inh: -7%[2.98 µM]; SW480 rereplic: -4%[20.6 µM]; Gal4-VP16 FLuc: -6%[17 µM]

Results for CC[C@@H](CO)NC(=O)[C@@H]1C=C2c3cccc4c3c(cn4C)C[C@H]2N(C)C1 ?
ELG1 DNA repair: inconclusive; MCF10A rereplic: 8%; RORgamma inh: 18µM*!; SW480 rereplic: -4%; Gal4-VP16 FLuc: inconclusive

What do the screens show for `COc1ccc(CC2C(=O)NC(C)C(=O)N(C)C3C(=O)N(C)C(Cc4ccc(O)c(c4)Oc4ccc(cc4)C3O)C(=O)NC(C)C(=O)NC(C)C(=O)N2C)cc1` (configuration not stated)?
MCF10A rereplic: 0.26µM*; SW480 rereplic: inconclusive

Results for Nc1ccc2nc3c(c(Cl)c2c1)CCCC3 ?
ELG1 DNA repair: inconclusive; MCF10A rereplic: 16µM*; RORgamma inh: -15%; SW480 rereplic: inconclusive; Gal4-VP16 FLuc: inconclusive
